Screening data: PubChem, Broad Institute
This is one part of a sample in which hits are shown more often than they occur.
IDE exosite FP: displaces the probe from the exo-site of human IDE; P14735; purified IDE, FL-6b probe fluorescence polarization; hits give low values; z-score at 20 µM; actives 6.3% (n = 17,000); AID 1259349;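 active = z-score of -3 or lower, meaning strong loss of probe binding signal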;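 also: His-tagged human IDE residues 42-1019 made in E. coli with 30 nM FL-6b probe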
Target sequence (P14735 42-1019 limits assumed): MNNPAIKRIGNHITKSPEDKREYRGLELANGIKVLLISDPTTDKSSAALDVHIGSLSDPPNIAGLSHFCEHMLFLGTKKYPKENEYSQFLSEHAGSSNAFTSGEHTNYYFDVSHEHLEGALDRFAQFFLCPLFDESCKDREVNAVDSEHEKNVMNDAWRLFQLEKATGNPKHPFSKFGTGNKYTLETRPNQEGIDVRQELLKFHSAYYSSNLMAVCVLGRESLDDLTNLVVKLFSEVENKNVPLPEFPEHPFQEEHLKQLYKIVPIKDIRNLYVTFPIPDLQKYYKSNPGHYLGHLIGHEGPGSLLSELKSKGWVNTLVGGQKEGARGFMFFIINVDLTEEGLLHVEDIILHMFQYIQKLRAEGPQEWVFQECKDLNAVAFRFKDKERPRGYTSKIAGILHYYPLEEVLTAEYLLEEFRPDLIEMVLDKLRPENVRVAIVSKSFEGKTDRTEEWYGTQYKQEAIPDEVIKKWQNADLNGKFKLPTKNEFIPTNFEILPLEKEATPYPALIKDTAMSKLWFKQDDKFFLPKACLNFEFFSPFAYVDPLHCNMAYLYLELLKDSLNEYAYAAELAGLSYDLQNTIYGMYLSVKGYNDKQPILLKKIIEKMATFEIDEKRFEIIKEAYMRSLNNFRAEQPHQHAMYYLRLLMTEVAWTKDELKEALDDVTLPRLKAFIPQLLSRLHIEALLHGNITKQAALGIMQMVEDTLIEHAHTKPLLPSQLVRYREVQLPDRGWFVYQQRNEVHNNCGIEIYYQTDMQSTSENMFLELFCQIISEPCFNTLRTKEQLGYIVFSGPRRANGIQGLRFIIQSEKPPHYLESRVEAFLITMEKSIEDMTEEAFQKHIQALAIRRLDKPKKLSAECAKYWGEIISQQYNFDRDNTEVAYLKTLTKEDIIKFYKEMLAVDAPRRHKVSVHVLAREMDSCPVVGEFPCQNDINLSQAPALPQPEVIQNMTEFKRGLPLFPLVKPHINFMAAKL
* = called active by the depositor; ! = not active in a repeat.

SMILES	IDE exosite FP
COc1ccccc1-c1ccccc1[C@H]1[C@@H](CO)N(C(=O)CN(C)C)[C@H]1C#N	0.748
CCCNC(=O)N(C)C[C@@H]1Oc2ncc(C#CC3CCCCC3)cc2C(=O)N([C@H](C)CO)C[C@H]1C	-0.153
C/C=C/c1ccc([C@@H]2[C@@H](CO)N(C(C)=O)[C@H]2CN(C)C(=O)c2ccccn2)cc1	4.44
COc1ccccc1-c1ccc(C2[C@@H]3CN(C(=O)c4ccncc4)C[C@H]2N3)cc1 (stereo not given in full)	-7.28*!
C[C@@H]1CN([C@H](C)CO)C(=O)c2cc(N(C)C)ccc2O[C@H]1CN(C)Cc1ccc(Oc2ccccc2)cc1	-0.227
CN(C)CC(=O)N1[C@H](CO)[C@@H](c2ccc(C#CC3CCCC3)cc2)[C@@H]1C#N	1.88
COc1ccccc1-c1ccc(C2[C@@H]3CN(C(=O)c4cccnc4)C[C@H]2N3)cc1 (stereo not given in full)	-13.8*!
CCN(C[C@H]1[C@H](c2ccccc2)[C@H](CO)N1CC1CC1)C(=O)c1ccccn1	-1.37
C[C@@H]1CN([C@@H](C)CO)C(=O)c2cc(NC(=O)C3CC3)ccc2O[C@H]1CN(C)S(=O)(=O)c1ccccc1	-0.116
OC[C@@H]1[C@H](c2ccc(-c3ccccc3F)cc2)[C@@H]2CN(Cc3cncnc3)CCCCN12	-1.62
O=C(Nc1ccccc1Cl)N1C[C@@H]2[C@H](c3ccccc31)[C@@H](CO)N2Cc1ccncc1	-1.19
COc1ccccc1C#Cc1ccc([C@H]2[C@H](CO)N3CCCCN(S(C)(=O)=O)C[C@@H]23)cc1	-8.08*
COc1ccc(C#Cc2ccc([C@@H]3[C@@H](CO)N4CCCCN(C)C[C@H]34)cc2)cc1	0.274
COc1cccc(S(=O)(=O)N2C[C@@H]3N[C@H](C2)C3c2ccc(-c3ccccc3OC)cc2)c1 (stereo not given in full)	-2.23
O=C(CN1CCOCC1)N1CCCCN2[C@H](CO)[C@H](c3ccc(/C=C/c4ccccc4)cc3)[C@@H]2C1	-9.28*
COCC(=O)Nc1ccc2c(c1)C(=O)N(C)[C@H]1CC[C@@H](CC(=O)NCCCN(C)C)O[C@H]1CO2	-1.24
COc1cccc(-c2ccc([C@@H]3[C@H]4CN(C(=O)C5CCC5)CC(=O)N4[C@H]3CO)cc2)c1	-9.32*
COc1cccc(C#Cc2ccc3c(c2)[C@H]2[C@H](CCN2C(=O)c2ccccc2F)[C@@H](CO)N3)c1	1.35
COc1ccccc1NC(=O)N1CCCCN2[C@H](CO)[C@@H](c3ccc(C#Cc4ccccc4)cc3)[C@@H]2C1	3.84
O=C(NC1CCCC1)N1CC(=O)N2[C@H](C1)[C@H](c1ccc(-c3ccc(F)cc3)cc1)[C@@H]2CO	2.09
COc1ccc(-c2ccc([C@@H]3[C@@H](CO)N(C(=O)C4CCC4)[C@H]3C#N)cc2)cc1	3.14
O=C(c1ccc(F)cc1)N1C[C@@H]2N[C@H](C1)C2c1ccc(-c2ccc(F)cc2)cc1 (stereo not given in full)	3.9
O=C(Nc1ccccc1)N1CCCCN2[C@@H](CO)[C@@H](c3ccc(C#Cc4cccnc4)cc3)[C@@H]2C1	4.1
COc1ccc(S(=O)(=O)Nc2ccc3c(c2)C(=O)N([C@H](C)CO)C[C@@H](C)[C@H](CN(C)Cc2ccc(C(F)(F)F)cc2)OCCCC[C@@H](C)O3)cc1	1.75
CCCNC(=O)N1CCC2(CC1)CN(C(=O)COC)[C@@H](CO)c1[nH]c3cc(OC)ccc3c12	0.354
SMILES	IDE exosite FP
CCCC#Cc1ccc([C@@H]2[C@@H](CO)N3C(=O)CN(C(=O)NCCC)C[C@@H]23)cc1	1.75
N#C[C@@H]1[C@@H](c2ccc(C#Cc3ccccc3F)cc2)[C@@H](CO)N1C(=O)C1CCC1	1.58
COCC#Cc1ccc([C@@H]2[C@H](CO)N3C(=O)CN(C(=O)C4CCOCC4)C[C@@H]23)cc1	4.44
C[C@H]1CN([C@@H](C)CO)C(=O)c2ccccc2-c2ccccc2CO[C@@H]1CN(C)C(=O)[C@H](Cc1ccccc1)N(C)C	-0.0961
O=S(=O)(c1cccs1)N1CCCCN2[C@H](C1)[C@H](c1ccc(/C=C/c3ccccc3)cc1)[C@@H]2CO	-0.702
O=C1CN(S(=O)(=O)Cc2ccccc2)C[C@H]2[C@@H](c3ccc(C#Cc4cccc(F)c4)cc3)[C@@H](CO)N12	0.153
COc1ccc(C#Cc2ccc([C@@H]3[C@@H](CO)N4C(=O)CN(C(=O)C5CCOCC5)C[C@@H]34)cc2)cc1	-0.35
CO[C@@H]1CN(C)C(=O)c2ccc(NC(=O)c3ccno3)cc2OC[C@H](C)N(S(C)(=O)=O)C[C@@H]1C	1.69
CO[C@@H]1CN(C)C(=O)c2cc(NC(=O)CC(F)(F)F)ccc2OC[C@@H](C)N(CC2CC2)C[C@H]1C	0.774
O=C(C1CCC1)N1CC(=O)N2[C@H](C1)[C@@H](c1ccc(-c3cccnc3)cc1)[C@@H]2CO	-1.72
NCC[C@@H]1CC[C@H](NS(=O)(=O)c2ccc(Cl)cc2)[C@H](CO)O1	2.86
COc1cccc(-c2ccc([C@H]3[C@H](CO)N4CCCCN(Cc5cncnc5)C[C@@H]34)cc2)c1	-3.01*
NCC[C@H]1CC[C@H](NC(=O)Cc2ccncc2)[C@H](CO)O1	0.315
Cc1ccccc1-c1ccc([C@@H]2[C@@H](CO)N3CCCCN(C(=O)c4cccnc4)C[C@@H]23)cc1	-7.98*
COCC(=O)NC[C@H]1[C@H](c2ccc(-c3ccccc3)cc2)[C@@H](CO)N1C(C)=O	2.04
OC[C@H]1[C@@H](c2ccc(C#Cc3ccccc3F)cc2)[C@@H]2CN(CC3CCOCC3)CCCCN12	-2.85
CO[C@H]1CN(C)C(=O)c2cc(NS(=O)(=O)c3cccc(Cl)c3)ccc2OC[C@H](C)NC[C@@H]1C	-0.0121
COCC(=O)N1CCCCN2[C@H](CO)[C@@H](c3ccc(C#Cc4ccc(OC)cc4)cc3)[C@H]2C1	1.72
O=C(Nc1cccc(F)c1)N1CC(=O)N2[C@@H](CO)[C@H](c3ccc(Br)cc3)[C@@H]2C1	2.03
CO[C@@H]1CN(C)C(=O)c2ccc(NC(=O)c3nc4ccccc4s3)cc2OC[C@H](C)N(Cc2cccnc2)C[C@H]1C	0.266
COc1cccc(C#Cc2ccc([C@H]3[C@H](CO)N4C(=O)CN(C(=O)c5ccncc5)C[C@@H]34)cc2)c1	-8.36*
COc1cccc(NC(=O)N[C@H]2CC[C@@H](CC(=O)N3CCN(C)CC3)O[C@H]2CO)c1	-0.457
CCCNC(=O)[C@H]1[C@H](CO)[C@H]2Cn3c(ccc(C4=CCCC4)c3=O)[C@H]2N1C(=O)c1cnccn1	-0.11
O=C1CN(S(=O)(=O)Cc2ccccc2)C[C@H]2[C@@H](c3ccc(C#Cc4cccnc4)cc3)[C@H](CO)N12	0.297
COc1cccc(NC(=O)N[C@H]2C=C[C@@H](CC(=O)NCc3ccncn3)O[C@@H]2CO)c1	1.69
Cc1cccc(-c2ccc([C@H]3[C@@H](CO)N4CCCCN(Cc5cccnc5)C[C@H]34)cc2)c1	-6.79*
COc1ccccc1-c1ccc([C@H]2[C@H](CO)N3CCCCN(C(=O)c4ccncc4)C[C@@H]23)cc1	-2.51
CC(=O)N1CCCCN2[C@H](CO)[C@@H](c3ccc(C#Cc4ccccc4F)cc3)[C@H]2C1	-5.25*
COc1cccc(S(=O)(=O)N2C[C@@H]3N[C@H](C2)C3c2ccc(-c3ccccc3F)cc2)c1 (stereo not given in full)	0.572
